The source of these data is PubChem BioAssay (NCI).

Structures are written as SMILES. About 83,000 compounds went through this panel and 20% of them were active in at least one assay; those are over-represented in the sample as a whole.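 Values shown are percent growth following 48 h exposure of cells in 96-well plates to a single concentration of compound; below 10 was considered active.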 Calls of active or inactive are those of the source.

This test concerns HL-60(TB) leukemia. The test can be described thus: NCI-60 one-dose screen, 48 h (100 = growth as untreated, 0 = no growth, -100 = all killed). The note with it: 10 µM unless noted.
In the case of `Clc1cc(Cl)cc(N2N=C(c3cccc(Nc4ccncc4)c3)CC2c2ccccc2)c1` (stereo not drawn), the growth is 4.62% (active).

For the molecule `Cc1cc(C(=O)Nc2ccc3cc(CN4CCOCC4)ccc3n2)c(C)n1-c1ccccc1`, the growth was 14.5% (inactive). In the case of `CCCn1c2cc(OCc3cn(-c4ccc(Br)cc4)nn3)ccc2c2ccnc(C)c21`, the growth was -61.3% (active). Consider `CCc1ccc2c(c1)N(CCO)C1=C(C(=O)OC1)C2c1ccccc1` (stereo not drawn), for which the growth was 94.9% (inactive).

As to `C=CCn1c(SCC(=O)Nc2ccc(C(=O)/C=C/c3cc(OC)c(OC)c(OC)c3)cc2)nnc1-c1cc(-c2ccc(S(N)(=O)=O)cc2)nc2ccccc12`, the growth was 57.5% (inactive). Take `COc1ccc(/C=C(\C#N)c2cc3ccccc3n2C(C)=O)cc1`: the growth was 83.2% (inactive). `COc1nc2c(c(=O)n1C)CN(Cc1ccccc1)C=N2`: the growth is 92.9% (inactive). Under `c1c2c(cc3c1OCO3)Cc1cc3c(cc1Cc1cc4c(cc1C2)OCO4)OCO3` stands 116% (inactive). For `Cc1cc(NS(=O)(=O)c2ccc(NC(=O)COc3ccc(-c4cc5ccccc5[nH]4)cc3)cc2)no1`, the growth was 7.86% (active). In the case of `O=Nc1c2cccnc2n2nnc3ccc(Cl)cc3c12`, the growth is -48.7% (active).

Consider `COC(=O)N1CC(Oc2ccccn2)C2CC1c1ccccc1O2` (stereo not drawn), for which the growth is 99.8% (inactive). As to `CCN1CCN(c2nc(C)cc(N(CCCNc3ccnc4cc(Cl)ccc34)Cc3ccco3)n2)CC1`, the growth is 37.5% (inactive). As for `CCCCCCCCCCCCCCCCNC(=S)N/N=C/c1ccc(OC)cc1`, the growth was 94.3% (inactive).
